Compound activity as filed in PubChem.
PLC-beta3 inh: human PLC-beta3 inhibitors, primary screen, biochemical, fluorescence. 1-phosphatidylinositol 4,5-bisphosphate phosphodiesterase beta-3 (Homo sapiens), Q01970. Purified PLC-beta3, fluorogenic substrate. inhibition, % at 12.2 µM. 370,000 compounds, 0.18% hits; in the data active means inhibition above about 11%
HIF act: HIF pathway transcriptional activators, primary screen, cell-based, U2OS HRE-luciferase, luminescence; AID 1910, 2009; activation, % at 7.5 µM (by protocol); 300,000 compounds, 0.32% hits; U2OS HRE-luciferase reporter; normalized: DMSO 0%, desferrioxamine 100%;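 active means mean activation of at least 10% of the iron chelator positive control signal, with at least half of replicates also reaching 10%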
Yeast superoxide: reduction of superoxide in aged yeast, primary screen, HTS; 330,000 compounds, 0.18% hits; AID 2690, 2010; S. cerevisiae aged cells, superoxide DHE fluorescence; hits give low values; superoxide response (% of plate mean), % at 10 µM;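 active means superoxide response under a set limit, about three screen SD below normal, cut at about 65% in these data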;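 further: yeast aged for seven days with compound at 30 °C before DHE staining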
PLCg1 inh: PLC-gamma1 enzyme inhibitors, primary screen, biochemical, fluorescence, purified enzyme | 1-phosphatidylinositol 4,5-bisphosphate phosphodiesterase gamma-1 (Homo sapiens), P19174 | AID 720700, 2013 | fluorogenic substrate | inhibition, % at 12.2 µM | 370,000 compounds, 0.84% hits; in the data active means inhibition above about 9.5%
HGIII-sPLA2 inh: human group III sPLA2 inhibitors, primary screen, biochemical, QFRET, BODIPY PC-A2 liposome substrate; Group 3 secretory phospholipase A2 (Homo sapiens), Q9NZ20; QFRET BODIPY PC-A2 liposome hydrolysis, fluorescence; inhibition, % at 12.2 µM; 370,000 compounds, 0.56% hits;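 active means inhibition above mean plus 3 SD of compounds lying within the high and low control bounds, cut at about 19% in these data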
AHR activator: AHR activators, primary screen, cell-based, luminescence, luciferase reporter, human | activation, % at 5 µM | Aryl hydrocarbon receptor (Homo sapiens), P35869 | 320,000 compounds, 2.5% hits | AHR-responsive luciferase reporter cells; in the data active means activation above about 47%
Target sequence (P35869 whole entry, looked up): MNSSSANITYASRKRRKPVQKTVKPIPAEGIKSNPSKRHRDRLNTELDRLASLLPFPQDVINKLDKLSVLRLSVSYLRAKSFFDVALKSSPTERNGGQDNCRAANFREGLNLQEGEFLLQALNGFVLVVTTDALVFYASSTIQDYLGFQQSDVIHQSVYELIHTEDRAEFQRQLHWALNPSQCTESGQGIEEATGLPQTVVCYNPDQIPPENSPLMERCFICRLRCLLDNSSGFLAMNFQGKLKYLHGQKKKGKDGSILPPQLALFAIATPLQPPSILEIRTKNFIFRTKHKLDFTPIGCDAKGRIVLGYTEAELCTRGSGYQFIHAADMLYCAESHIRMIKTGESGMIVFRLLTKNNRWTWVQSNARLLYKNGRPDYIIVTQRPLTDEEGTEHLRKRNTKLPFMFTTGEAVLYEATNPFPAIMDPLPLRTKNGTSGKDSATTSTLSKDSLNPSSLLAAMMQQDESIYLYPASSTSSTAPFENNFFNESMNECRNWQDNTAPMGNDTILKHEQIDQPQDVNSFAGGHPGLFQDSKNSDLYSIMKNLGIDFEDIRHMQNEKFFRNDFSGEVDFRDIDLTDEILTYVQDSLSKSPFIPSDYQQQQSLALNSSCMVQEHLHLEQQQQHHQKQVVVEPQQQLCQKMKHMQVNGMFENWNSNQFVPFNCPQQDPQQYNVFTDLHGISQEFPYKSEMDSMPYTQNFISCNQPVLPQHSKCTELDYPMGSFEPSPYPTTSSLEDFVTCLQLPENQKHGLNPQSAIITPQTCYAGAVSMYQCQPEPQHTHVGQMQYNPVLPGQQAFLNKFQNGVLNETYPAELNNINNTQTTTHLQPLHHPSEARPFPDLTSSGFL
sPLA2 confirm: human group III sPLA2 inhibitors, confirmation, biochemical, QFRET, triplicate | shares compounds with HGIII-sPLA2 inh | recombinant hGIII-sPLA2, BODIPY PC-A2 QFRET fluorescence | inhibition, % at 12.2 µM | 2,000 compounds, 34% hits | AID 743280, 2014;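 active means mean inhibition across triplicates above the hit cutoff set in the earlier primary screen, cut at about 19% in these data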
BODIPY interf: 535nm fluorescence optical interference, confirmation, artefact control for HGIII-sPLA2 inhibitor project, biochemical, QFRET; AID 743282, 2014; shares compounds with HGIII-sPLA2 inh; BODIPY FL product fluorescence interference; inhibition, % at 12.2 µM; 2,000 compounds, 8.5% hits;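 active means average inhibition above the solvent-only control mean plus 3 SD, cut at about 6% in these data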
535nm interf DR: 535nm fluorescence optical interference, dose response, artefact control for HGIII-sPLA2 inhibitor project, biochemical, QFRET. shares compounds with HGIII-sPLA2 inh. BODIPY FL product fluorescence interference, cell-free. IC50, µM. 240 tested, under 10 active;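 active means IC50 at or below 10 µM; inactive means IC50 above 10 µM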
Of the large screens only hits and unclear results are named; the others gave an inactive call (follow-up assays come after a bar, where shown). Most compounds without a hit are left out; they make up all but 3.9% or so of the library.

O=S1(=O)CC2c3ccccc3CCN2CN1CCc1ccccc1 (stereo not given)	none (no result: HIF act, Yeast superoxide, AHR activator)
COC(=O)[C@]12C[C@H](CC(=O)NCCCCc3ccccc3)C(=O)N(Cc3cccc4ccccc34)C1=C[C@H](C1CCCC1)O[C@@H]2C	none (no result: HIF act, Yeast superoxide, AHR activator)
COC(=O)C(C)(C)ONC(=O)Nc1ccccc1Br	HGIII-sPLA2 inh 21 (no result: HIF act) | sPLA2 confirm inactive | BODIPY interf inactive
Cc1ccc(C)c(-n2cc[nH]c2=S)c1	HGIII-sPLA2 inh 19.6 | sPLA2 confirm inactive | BODIPY interf inactive
O=C(CNc1ccc(Cl)cc1)NNC(=S)NCc1ccccc1	HGIII-sPLA2 inh 25 | sPLA2 confirm 38 | BODIPY interf inactive | 535nm interf DR inactive
CCN(CC)c1ccc(-c2nc3cnccn3c2NC2CCCC2)cc1	HGIII-sPLA2 inh 21, AHR activator 69 | sPLA2 confirm 27 | BODIPY interf inactive
COc1ccc(C(=O)c2sc3nc(-c4ccc(OC)cc4)ccc3c2N)cc1	none
Cc1cc(C(=O)NNC(=S)NC2CCCCC2)cs1	HGIII-sPLA2 inh 25 | sPLA2 confirm 37 | BODIPY interf inactive | 535nm interf DR inactive
Oc1ccc(Br)cc1/C=N/NC(=S)NCCc1ccccc1	HGIII-sPLA2 inh 26 | sPLA2 confirm 24 | BODIPY interf inactive
COc1ccc(N2C[C@@]3(O)CC[C@@H](O)[C@@H](OC)[C@@H]3[C@@]2(C)[C@H](O)CC=C(C)C)cc1	none (no result: HIF act, Yeast superoxide, AHR activator)
CCC(=O)Nc1c(C(=O)N2CCN(c3ccccn3)CC2)cnn1-c1ccc(C)cc1	HGIII-sPLA2 inh 22 | sPLA2 confirm inactive | BODIPY interf inactive
Cc1ccc(-c2nnc(SCC(=O)c3ccc(O)c(O)c3)n2-c2ccc(Cl)cc2)cc1	none (no result: HIF act, Yeast superoxide, AHR activator)
O=C(NCc1ccccc1)OCCN1C(=O)CCC12CCCCC2	none (no result: HIF act, Yeast superoxide, AHR activator)
N=C1C(c2nc3ccccc3[nH]2)=C(O)CN1c1ccccc1	HGIII-sPLA2 inh 22 | sPLA2 confirm inactive | BODIPY interf inactive
COc1cc(C(=O)NC(=S)NNC(=O)c2cnccn2)cc(OC)c1OC	HGIII-sPLA2 inh 21 | sPLA2 confirm inactive | BODIPY interf inactive
O=C(Cc1ccc(Nc2nc(=S)[nH]c3ccccc23)cc1)NC1CCCCC1	HGIII-sPLA2 inh 21.3 | sPLA2 confirm inactive | BODIPY interf inactive
COc1ccc(C(=O)NC(=S)NNC(=O)c2ccco2)cc1	HGIII-sPLA2 inh 19.3 | sPLA2 confirm 28.6 | BODIPY interf inactive | 535nm interf DR inactive
C/C(CCc1oc2ccc(Cl)cc2c1-c1ccc(C)o1)=N\O	none
Cc1ccc(C(=O)Cc2cc3ccccc3oc2=O)c(C)c1	none
Cc1cccc(N/N=C/c2ccncc2)c1	none
COc1ccc(/C=N/Nc2cc(C)nc(N3CCOCC3)n2)cc1	none
O=C1c2ccccc2C(=O)c2c1cccc2N1CCOCC1	HGIII-sPLA2 inh 22 | sPLA2 confirm 32 | BODIPY interf inactive | 535nm interf DR inactive
CNC(=S)NNC(=O)c1c(C)nc2cc(C)ccn12	HGIII-sPLA2 inh 19 | sPLA2 confirm inactive | BODIPY interf inactive
COc1cccc(NC(=S)N(Cc2cccc(Br)c2)CC2CCC(C(=O)O)CC2)c1 (stereo not given)	none
CCCOc1ccc(/C=N/NC(=S)Nc2ccccc2[N+](=O)[O-])c(O)c1	HGIII-sPLA2 inh 37 | sPLA2 confirm 56 | BODIPY interf 12
S=c1[nH]nc(-c2cc(-c3ccccc3)n[nH]2)n1/N=C/C=C/c1ccccc1	none
CC(/C=C/c1ccccc1)=N/NC(=O)c1nc2nc(C)cc(C)n2n1	none
N#CCC[C@H]1CC[C@]2(CCCN(C(=O)c3ccccc3)C2)O1	HGIII-sPLA2 inh 19 (no result: HIF act, Yeast superoxide, AHR activator) | sPLA2 confirm inactive | BODIPY interf inactive
COc1cccc(C(=O)NCCCNC(=O)c2ccco2)c1	HGIII-sPLA2 inh 22 | sPLA2 confirm inactive | BODIPY interf inactive
O=C(Cn1nc(Cl)nc1Cl)c1ccc([N+](=O)[O-])cc1	none
COc1ccc(/C=C/C(=O)NC(=S)Nc2ccc(C(=O)O)cc2)cc1	HGIII-sPLA2 inh 19.9 | sPLA2 confirm inactive | BODIPY interf inactive
c1ccc(-c2cccc(CNc3nc(-c4ccccn4)nnc3-c3ccccc3)c2)cc1	HGIII-sPLA2 inh 25 (no result: HIF act, Yeast superoxide, AHR activator) | sPLA2 confirm inactive | BODIPY interf inactive
CCN(CC)CCCNC(=O)CCn1nc(-c2ccccc2)ccc1=O	none
CC(=O)Nc1ccccc1NC(=O)c1cccc2ccccc12	HGIII-sPLA2 inh 22 | sPLA2 confirm inactive | BODIPY interf inactive
Clc1ccc(OCCCN2CCCCC2)c(Br)c1	HGIII-sPLA2 inh 22 | sPLA2 confirm inactive | BODIPY interf inactive
C=CCn1c(O)c(N=NC(=O)C(O)c2ccccc2)c2ccccc21 (stereo not given)	none
CN1C(=O)/C(=C/c2ccccc2OCc2ccc(C(=O)O)cc2)NC1=S	none
O=C(CSCc1c(F)cccc1Cl)NNC(=S)NC1CCCCC1	HGIII-sPLA2 inh 21 | sPLA2 confirm inactive | BODIPY interf inactive
C[C@H](O)[C@@H]1C(=O)N2CCc3c([nH]c4cccc(-c5ccccc5)c34)[C@@H]2C[C@@H]1N(C)C(=O)Nc1ccccc1	none (no result: HIF act, Yeast superoxide, AHR activator)
COc1ccc(Br)c(C=O)c1OS(=O)(=O)c1ccc(C)cc1	none (no result: HIF act, Yeast superoxide, AHR activator)
CCOC(=O)C(NC(=O)CC)(Nc1ccc(S(N)(=O)=O)cc1)C(F)(F)F (stereo not given)	none
COc1ccc(/C=C/C(=O)NC(=S)NNC(=O)c2ccco2)cc1	HGIII-sPLA2 inh 24.9 | sPLA2 confirm 52.8 | BODIPY interf inactive | 535nm interf DR inactive
C=CCNC(=S)NNC(=O)c1cccn(Cc2ccc(Cl)cc2Cl)c1=O	HGIII-sPLA2 inh 26 | sPLA2 confirm 22 | BODIPY interf inactive
C/C(=N\NC(=S)NC1CCCCC1)c1ccc(C#N)cc1	HGIII-sPLA2 inh 26 | sPLA2 confirm inactive | BODIPY interf inactive
CC12CCC(C(=O)NCCCN3CCOCC3)(C(Br)C1=O)C2(C)C (stereo not given)	HGIII-sPLA2 inh 21 | sPLA2 confirm inactive | BODIPY interf inactive
COC(=O)c1ccccc1NS(=O)(=O)c1ccc2c3c(cccc13)C(=O)N2	none (no result: HIF act)
